In PubChem BioAssay one finds composite z-score and z-score data, which are given here for nine compounds.

Assay [1] can be described thus: small molecules captured by biotinylated probe aFSTL3 – biochemical, small-molecule microarray, fluorescence 635/667, stem cell growth factor project, primary screen (AID 1064).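 Further: measures binding of the biotinylated anti-FSTL3 antibody to printed compounds.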 The note with it: higher = more signal.
Assay [2] can be described thus: binders from COS7 lysate, DM2A8 probe, primary screen, torsin A project, cell lysate, small-molecule microarray, fluorescence 635/667 (AID 1065). The following applies: higher = more signal, COS7 lysate expressing mutant human TOR1A.
Assay [3] is described as follows: small molecules captured by biotinylated probe aFGF2 – biochemical, small-molecule microarray, fluorescence 635/667, stem cell growth factor project, primary screen (AID 1067).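 Further: measures binding of biotinylated aFGF2 protein to printed compounds on slides; z-score merges feature fluorescence and signal-to-noise across triplicate slides.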 The note with it: higher = more signal.
Assay [4] in a line: small molecules captured by biotinylated probe aFGF10 – biochemical, small-molecule microarray, fluorescence 635/667, stem cell growth factor project, primary screen (AID 1071).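 Further: score merges 667 nm spot intensity and signal to noise from triplicate slides.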 The note with it: higher = more signal.
Assay [5] concerns the target Neurogenic locus notch homolog protein 2 (Homo sapiens) (UniProt Q04721). Briefly: small molecules binding Notch2 protein – biochemical, small-molecule microarray, 635 nm fluorescence, stem cell growth factors, primary screen (AID 1073). The note with it: higher = more signal.
Assay [6] concerns the target Pro-neuregulin-1, membrane-bound isoform (Homo sapiens) (UniProt Q02297). Briefly: small molecules binding neuregulin-1 protein – biochemical, small-molecule microarray, fluorescence 635/667, psychiatric disease protein project, primary screen (AID 1075).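 Further: score combines 667 nm spot fluorescence with signal to noise.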 The note with it: NRG1 binding, 635 nm fluorescence, higher = more signal.
Assay [7] deals with Neuregulin-1 EGF-like domain. Briefly: small molecules binding NRG1 EGF domain – biochemical, small-molecule microarray, 635 nm fluorescence, primary screen (AID 1081).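 Further: binding of the protein to compounds printed on small-molecule microarray slides.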 The following applies: higher = more signal.
A short description of assay [8]: FRG1 expression reporter modulators in myotubes – cell-based, C2C12 myotubes, firefly/Renilla luciferase, luminescence, FRG1 inhibition for FSHD, primary screen (AID 1084). The following applies: FRG1 promoter luciferase, higher = more signal, called active from +8 up or from −8 down.
A short description of assay [9]: small molecules captured by biotinylated probe aFST – biochemical, small-molecule microarray, fluorescence 635/667, stem cell growth factor project, primary screen (AID 1086).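 Further: score merges 667 nm fluorescence with signal-to-noise of each printed compound spot.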 The note with it: higher = more signal.
Assay [10] in a line: binders of probe aHhip on microarray, primary screen, stem cell growth factor project, biochemical, small-molecule microarray, fluorescence 635/667 (AID 1087).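 Further: score merges spot fluorescence at 667nm with spot signal to noise ratio.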 The note with it: higher = more signal.
Assay [11] deals with PRMT1 (protein arginine N-methyltransferase 1). Kind of assay: small molecules binding arginine methyltransferase PRMT1 – biochemical, small-molecule microarray, 635 nm fluorescence, primary screen (AID 1088).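 Further: binding of Prmt1 protein to compounds spotted on small-molecule microarray slides.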 The following applies: higher = more signal.
Assay [12] in a line: growth effects on S. cerevisiae YJM789 – YJM789 clinical isolate, OD600, 24 h, basal, primary screen (AID 1089).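 Further: growth of clinical yeast isolate S. cerevisiae YJM 789 seeded 1000 cells per well; test concentration not given here.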 The note with it: higher = more signal, called active from +8 up or from −8 down.
A short description of assay [13]: S. pombe growth modifiers, basal conditions – strain 972, OD600, 24 h, no modulator, primary screen (AID 1090).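 Further: basal condition with compound alone and no growth modifier present; test concentration not given here.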 The following applies: S. pombe 972 growth, higher = more signal, called active from +8 up or from −8 down.
Assay [14] in a line: budding yeast growth modifiers under rapamycin – strain BY4716, OD600, 96 h, primary screen (AID 1091). Further: test concentration not given here. The note with it: S. cerevisiae BY4716 + rapamycin, higher = more signal, called active from +8 up or from −8 down.
Assay [15] deals with Torsin-1A-interacting protein 2 (Homo sapiens) (UniProt Q8NFQ8). Kind of assay: small molecules binding lysate-expressed LULL1 – cell lysate, human LULL1 lysate, 635/667 nm fluorescence, primary screen (AID 1092).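 Further: probe is lysate of COS7 cells overexpressing human LULL1; score merges per-feature 667 nm fluorescence with signal-to-noise.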 The following applies: small-molecule microarray, hLULL1 lysate binding, 635 nm fluorescence; higher = more signal.
Assay [16] in a line: optical density change of DRC41 E. coli – strain DRC41, OD650, 24 h, E. coli filamentation project, primary screen (AID 1093).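 Further: MC1000 strain lacking acrAB efflux and sulA so SOS filamentation is blocked; test concentration not given here.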 The note with it: E. coli DRC41 growth, higher = more signal, called active from +8 up or from −8 down.
Assay [17] is described as follows: probe aLefty2 binding to arrayed compounds – biochemical, biotinylated probe, 635/667 nm fluorescence, primary screen (AID 1094).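 Further: score merges spot fluorescence near 667 nm with spot signal-to-noise ratio.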 The following applies: small-molecule microarray, higher = more signal.
Assay [18] deals with Noggin (protein binding on small-molecule microarray). Kind of assay: small molecules binding Noggin protein – biochemical, 635/667 nm fluorescence, primary screen (AID 1095).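 Further: score merges 667 nm feature fluorescence with signal to noise over triplicate slides.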 The following applies: 635 nm fluorescence, higher = more signal.
Assay [19] addresses Neurogenic locus notch homolog protein 3 (Homo sapiens) (UniProt Q9UM47). Kind of assay: small molecules binding NOTCH3 protein – biochemical, 635/667 nm fluorescence, primary screen (AID 1096). The note with it: small-molecule microarray, 635 nm fluorescence, higher = more signal.
A short description of assay [20]: probe aEGFR binding to arrayed compounds – biochemical, biotinylated probe, 635/667 nm fluorescence, primary screen (AID 1097).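 Further: probe is a biotinylated anti-EGFR antibody binding compounds printed on slides; score combines fluorescence near 667 nm and signal to noise of each spot.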 The following applies: small-molecule microarray, higher = more signal.

Active and inactive are the calls of the source.

Neurogenic locus notch homolog protein 3 (Homo sapiens), sequence (Q9UM47 whole entry, looked up): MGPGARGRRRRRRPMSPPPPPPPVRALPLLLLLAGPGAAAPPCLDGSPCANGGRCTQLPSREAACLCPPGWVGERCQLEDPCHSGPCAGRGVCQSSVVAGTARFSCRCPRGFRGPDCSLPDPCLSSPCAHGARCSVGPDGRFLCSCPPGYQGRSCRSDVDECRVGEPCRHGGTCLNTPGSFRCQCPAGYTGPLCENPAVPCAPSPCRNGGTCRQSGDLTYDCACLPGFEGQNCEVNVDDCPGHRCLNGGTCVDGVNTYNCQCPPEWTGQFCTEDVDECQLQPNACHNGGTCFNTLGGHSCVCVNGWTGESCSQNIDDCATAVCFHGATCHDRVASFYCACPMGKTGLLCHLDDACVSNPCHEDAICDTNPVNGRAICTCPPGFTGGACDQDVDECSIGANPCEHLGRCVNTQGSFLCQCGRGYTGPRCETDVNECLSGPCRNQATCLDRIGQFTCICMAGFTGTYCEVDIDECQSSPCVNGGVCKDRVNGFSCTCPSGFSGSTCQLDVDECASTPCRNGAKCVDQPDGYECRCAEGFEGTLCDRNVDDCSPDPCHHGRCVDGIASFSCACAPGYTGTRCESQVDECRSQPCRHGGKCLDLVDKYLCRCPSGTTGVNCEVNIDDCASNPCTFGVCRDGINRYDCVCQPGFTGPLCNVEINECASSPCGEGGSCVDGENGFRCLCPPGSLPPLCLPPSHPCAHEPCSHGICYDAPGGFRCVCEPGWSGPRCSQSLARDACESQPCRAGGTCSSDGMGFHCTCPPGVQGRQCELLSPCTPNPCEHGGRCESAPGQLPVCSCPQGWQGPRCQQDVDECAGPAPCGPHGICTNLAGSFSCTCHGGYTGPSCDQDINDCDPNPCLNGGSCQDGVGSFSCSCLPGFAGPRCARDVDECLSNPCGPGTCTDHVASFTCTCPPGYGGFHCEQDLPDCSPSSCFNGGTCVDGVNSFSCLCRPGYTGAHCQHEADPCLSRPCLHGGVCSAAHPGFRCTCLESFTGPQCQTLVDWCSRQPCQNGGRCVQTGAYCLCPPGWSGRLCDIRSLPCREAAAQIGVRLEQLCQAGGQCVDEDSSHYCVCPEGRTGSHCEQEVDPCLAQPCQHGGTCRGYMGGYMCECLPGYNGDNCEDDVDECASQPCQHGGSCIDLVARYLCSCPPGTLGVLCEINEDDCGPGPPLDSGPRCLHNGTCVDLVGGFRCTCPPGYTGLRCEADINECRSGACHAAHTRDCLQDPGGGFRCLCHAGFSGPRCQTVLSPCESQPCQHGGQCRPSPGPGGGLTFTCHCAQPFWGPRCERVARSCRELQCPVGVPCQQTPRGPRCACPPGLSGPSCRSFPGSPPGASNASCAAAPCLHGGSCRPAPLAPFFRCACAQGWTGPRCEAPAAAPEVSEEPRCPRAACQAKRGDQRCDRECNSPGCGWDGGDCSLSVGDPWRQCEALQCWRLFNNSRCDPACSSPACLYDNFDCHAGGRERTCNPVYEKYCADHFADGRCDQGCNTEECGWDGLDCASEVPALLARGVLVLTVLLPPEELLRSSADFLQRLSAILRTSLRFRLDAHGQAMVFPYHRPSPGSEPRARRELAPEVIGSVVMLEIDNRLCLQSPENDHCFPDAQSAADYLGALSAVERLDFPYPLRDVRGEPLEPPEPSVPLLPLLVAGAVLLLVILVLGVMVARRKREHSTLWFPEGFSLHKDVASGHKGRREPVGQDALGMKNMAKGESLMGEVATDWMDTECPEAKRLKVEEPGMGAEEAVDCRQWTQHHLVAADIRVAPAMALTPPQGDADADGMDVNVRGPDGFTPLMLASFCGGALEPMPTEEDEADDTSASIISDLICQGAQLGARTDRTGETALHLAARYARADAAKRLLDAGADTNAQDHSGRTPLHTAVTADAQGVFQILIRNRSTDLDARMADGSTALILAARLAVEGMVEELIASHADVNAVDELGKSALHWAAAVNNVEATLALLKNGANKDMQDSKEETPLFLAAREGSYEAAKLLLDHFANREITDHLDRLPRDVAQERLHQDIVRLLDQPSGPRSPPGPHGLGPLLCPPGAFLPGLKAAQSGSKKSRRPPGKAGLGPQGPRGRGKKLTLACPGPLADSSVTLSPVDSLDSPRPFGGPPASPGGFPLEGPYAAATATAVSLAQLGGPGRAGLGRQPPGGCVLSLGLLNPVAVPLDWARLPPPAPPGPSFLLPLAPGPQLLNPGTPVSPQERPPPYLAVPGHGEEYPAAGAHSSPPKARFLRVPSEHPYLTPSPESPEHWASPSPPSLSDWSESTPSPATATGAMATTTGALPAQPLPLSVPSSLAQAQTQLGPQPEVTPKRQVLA
Torsin-1A-interacting protein 2 (Homo sapiens), sequence (Q8NFQ8 whole entry, looked up): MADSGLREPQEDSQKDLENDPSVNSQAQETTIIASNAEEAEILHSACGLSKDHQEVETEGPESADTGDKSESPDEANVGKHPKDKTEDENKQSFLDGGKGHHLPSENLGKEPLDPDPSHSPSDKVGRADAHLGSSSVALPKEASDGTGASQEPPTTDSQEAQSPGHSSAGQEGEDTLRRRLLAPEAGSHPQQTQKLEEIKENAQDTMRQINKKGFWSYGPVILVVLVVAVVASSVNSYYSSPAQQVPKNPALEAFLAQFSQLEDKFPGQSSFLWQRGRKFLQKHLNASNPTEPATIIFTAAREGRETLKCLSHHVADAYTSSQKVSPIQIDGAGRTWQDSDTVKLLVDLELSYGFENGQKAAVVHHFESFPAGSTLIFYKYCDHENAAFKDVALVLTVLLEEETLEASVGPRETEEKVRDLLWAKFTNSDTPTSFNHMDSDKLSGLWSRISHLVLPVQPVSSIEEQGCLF
Pro-neuregulin-1, membrane-bound isoform (Homo sapiens), sequence (Q02297 whole entry, looked up, the tested form may be a part, canonical isoform): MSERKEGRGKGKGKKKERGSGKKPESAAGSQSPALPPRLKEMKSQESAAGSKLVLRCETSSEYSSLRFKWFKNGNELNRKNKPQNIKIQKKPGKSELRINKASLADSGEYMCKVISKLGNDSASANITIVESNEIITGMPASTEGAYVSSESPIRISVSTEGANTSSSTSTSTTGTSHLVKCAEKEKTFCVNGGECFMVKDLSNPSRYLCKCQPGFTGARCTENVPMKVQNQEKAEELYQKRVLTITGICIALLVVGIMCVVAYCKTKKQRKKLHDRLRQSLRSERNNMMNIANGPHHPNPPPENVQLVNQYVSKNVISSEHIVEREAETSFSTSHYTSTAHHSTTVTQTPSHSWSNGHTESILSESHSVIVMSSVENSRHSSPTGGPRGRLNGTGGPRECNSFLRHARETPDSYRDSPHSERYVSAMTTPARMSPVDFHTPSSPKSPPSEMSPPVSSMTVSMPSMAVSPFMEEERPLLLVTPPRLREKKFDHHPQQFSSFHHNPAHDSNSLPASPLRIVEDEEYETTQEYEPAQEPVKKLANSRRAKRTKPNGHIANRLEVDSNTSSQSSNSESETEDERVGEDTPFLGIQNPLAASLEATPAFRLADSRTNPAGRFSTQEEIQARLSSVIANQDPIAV

For `CCOC(=O)C1=C[C@@H](C(C)(C)C)N(S(=O)(=O)c2ccc(C)cc2)[C@H]1c1ccccc1Cl`, the composite z-score in assay [1] turned out to be 0.284; in [2] it was 0.534; in assay [3] it was 0.122; in [4], 0.624; in assay [5] it was 1.61; in assay [6], 1.25. For the same compound, the composite z-score turned out to be 1.14 in assay [7]; 1.07 in [9]; 0.0401 in assay [10]; 1.53 in [11]; 2.61 in assay [15]; 0.144 in assay [17]. The composite z-score came to 0.614 in [18], 1.05 in [19] and 0.0522 in [20]. Besides, the z-score is -2.24 (inactive) in assay [8]; 0.168 (inactive) in assay [12]; 2.3 (inactive) in [13]; 2.15 (inactive) in [14]; -0.766 (inactive) in assay [16].
For `CCOC(=O)C[C@H]1[C@H](OC(=O)c2ccc(C(=O)c3ccccc3)cc2)[C@@H](NC(=O)c2ccc3ccccc3c2)c2cc(OCCCO)ccc2N1C(=O)c1ccc2ccccc2n1`, the composite z-score in [1] is -0.432; in assay [2], 0.761; in [3] it was -0.101; in assay [4], 0.746; in assay [5], 0.5; in assay [6], 0.43. Besides, the composite z-score in assay [7] was 0.53; in assay [9], 0.392; in [10] it was -0.151; in assay [11], 1.26; in assay [15], 0.962; in [17], 0.0249. For the same compound, the figures for the composite z-score in assay [18], in assay [19] and in assay [20] were 0.836, 1.03 and 0.111, respectively. Also, the z-score is 0.476 (inactive) in [8]; 0.216 (inactive) in assay [12]; -0.629 (inactive) in assay [13]; 0.256 (inactive) in assay [14]; 1.79 (inactive) in [16].
As for `COc1ccc([Si](C)(C)[C@H]2[C@H](CC(=O)N3Cc4ccccc4C[C@H]3CO)O[C@@]3(C(=O)N(Cc4cccc(N5C(=O)c6cccc7cccc5c67)c4)c4ccccc43)[C@@H]2C)cc1`, the composite z-score in assay [1] was -0.581; in assay [2], 0.847; in assay [3] it was -0.0859; in assay [4], 0.539; in assay [5] it was 0.0297; in assay [6], 0.997. The composite z-score in [7] was 1.03; in assay [9] it was 0.487; in assay [10], -0.648; in assay [11], 1.56; in assay [15], 2.14; in assay [17], -0.173. For the same compound, the composite z-score in assay [18] is 1.57; in assay [19], 1.13; in assay [20], -0.122. The z-score in assay [8] was -2.61 (inactive); in [12], -0.0979 (inactive); in assay [13] it was 0.39 (inactive); in assay [14] it was 1.77 (inactive); in assay [16] it was -0.0872 (inactive).
Consider `NC(=O)N1C(=O)C2C(C1=O)C1C=C(CCCO)C2C(c2ccc(CN3CCCC3)cc2)N1Cc1cccc(OC(F)(F)F)c1` (stereo not given), for which the composite z-score in assay [1] was -0.0367; in assay [2], 0.145; in assay [3], 0.028; in assay [4], 0.173; in assay [5], 0.185; in assay [6], -0.299. The composite z-score in assay [7] was 1.03; in assay [9], 0.0635; in assay [10], -0.0296; in assay [11] it was 1.33; in assay [15], 1.28; in assay [17] it was 0.0472. The composite z-score in [18] was 0.623; in assay [19], 0.0057; in assay [20], -0.0286. In addition, the z-score was -0.0987 (inactive) in assay [8]; -1.11 (inactive) in assay [12]; -2.67 (inactive) in [13]; -2.1 (inactive) in assay [14]; 0.489 (inactive) in [16].
For the compound `COC(=O)c1c(CC[C@@H](CO)NC(=O)N[C@@H](Cc2ccccc2)Cn2cc(-c3cncn3C)nn2)oc(C(C)=O)c1C(=O)OC`, the composite z-score in assay [1] is -0.42; in [2], 0.259; in assay [3], -0.129; in assay [4], 0.716; in [5], -0.451; in assay [6] it was 1.67. The composite z-score is 1.29 in assay [7]; 0.0625 in [9]; -0.0401 in assay [10]; 1.51 in assay [11]; 2.99 in [15]; -0.215 in [17]. In addition, the composite z-score was 0.801 in assay [18], 0.912 in [19] and -0.142 in assay [20]. Besides, the z-score in assay [8] was 0.691 (inactive); in assay [12], 0.268 (inactive); in assay [13], -0.0536 (inactive); in assay [14], -0.131 (inactive); in [16], 0.916 (inactive).
For the compound `C=CCC(OC(C)=O)[C@@H]1[C@@H](N(Cc2cc3ccccc3o2)C(=O)c2ccc(-c3ccccc3)cc2)c2cc(OCCCO)ccc2N1C(=O)c1ccc2ccccc2n1` (stereo not given in full), the composite z-score in [1] was -0.128; in assay [2] it was -0.0562; in [3] it was -0.128; in [4] it was 0.0599; in assay [5] it was -0.234; in [6], 0.0289. Further, the composite z-score in assay [7] is -0.464; in assay [9], 0.268; in assay [10], 0.417; in assay [11] it was -0.766; in assay [15], 0.607; in [17], -0.072. Moreover, the figures for the composite z-score in assay [18], in assay [19] and in [20] were 0.0917, -0.781 and -0.0151, respectively. The z-score in [8] is -1.47 (inactive); in assay [12], 0.806 (inactive); in assay [13], 0.0887 (inactive); in assay [14], 1.16 (inactive); in assay [16], 0.859 (inactive).
As to `CCCCCCc1nc(-c2ccc(OC)nc2)cc2c1[Si](C(C)C)(C(C)C)OC2`, the composite z-score in assay [1] was -0.0192; in assay [2], 0.456; in [3], -0.15; in assay [4] it was -0.0125; in assay [5], -0.383; in assay [6], -0.151. Moreover, the composite z-score in assay [7] was -0.769; in assay [9], -0.193; in assay [10] it was 0.0306; in assay [11], -0.741; in assay [15], -0.342; in assay [17], -0.143. For the same compound, the composite z-score in [18] is -0.374; in assay [19] it was -0.123; in assay [20] it was -0.24. Further, the z-score in [8] is 0.366 (inactive); in [12], -0.1 (inactive); in [13], -0.283 (inactive); in [14] it was -0.218 (inactive); in assay [16], -0.647 (inactive).
As for `CCCCCCCCCCC(O)C1C=CC2C(=O)N(C)C(=O)C2N1N1CCCCC1` (stereo not given), the composite z-score in [1] is 0.449; in assay [2], -0.346; in assay [3] it was -0.213; in assay [4], -1.1; in assay [5] it was -1.96; in assay [6] it was 0.252. Moreover, the composite z-score is -0.413 in assay [7]; -0.744 in assay [9]; -0.0423 in assay [10]; -0.804 in assay [11]; 1.64 in assay [15]; -0.118 in [17]. The figures for the composite z-score in assay [18], in [19] and in [20] were -1.9, -1.14 and -0.368, respectively. For the same compound, the z-score in assay [8] was -0.635 (inactive); in assay [12] it was 1.16 (inactive); in assay [13] it was -2.31 (inactive); in assay [14], 2.18 (inactive); in assay [16], -1.6 (inactive).
For the compound `COCCOC(=O)N1C(=O)[C@@]2(c3ccccc31)[C@H](C(N)=O)[C@H]1C(=O)O[C@H](c3ccccc3)[C@H](c3ccccc3)N1[C@@H]2c1ccc(OCCO)cc1`, the composite z-score in [1] was -0.4; in assay [2] it was 1.06; in assay [3], 0.0445; in [4], 0.257; in assay [5] it was 0.995; in [6] it was 1.59. Besides, the composite z-score is 1.21 in [7]; 0.239 in assay [9]; 0.0854 in assay [10]; 1.54 in [11]; 2.58 in assay [15]; -0.0862 in [17]. For the same compound, the composite z-score is 1.61 in [18], 1.14 in assay [19] and -0.132 in assay [20]. Besides, the z-score in assay [8] is 0.341 (inactive); in [12], 2.25 (inactive); in [13], 0.601 (inactive); in [14] it was 4.25 (inactive); in [16], 0.935 (inactive).
